From PubChem BioAssay (Tox21)
Inconclusive results are not listed. Entries that show only a call come without a potency. A number with no mark means an inactive call. The source made the active and inactive calls. Unless noted, the call rests on the fitted dose curve; in most records, active means well fitted curve in the direction sought with a large enough effect in the repeat runs; inconclusive means weak or mixed curves; inactive means no such curve, though single readings can be large; an effect the other way counts as inactive or inconclusive.

Assays:
[1] = qHTS assay to identify aromatase inhibitors - cell viability counter screen (AID 743084);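 further: cells stimulated with testosterone during compound exposure; nearly all actives have a fitted effect of over 55% in size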
[2] = biological target: Aryl hydrocarbon receptor (Homo sapiens) (UniProt P35869); test: qHTS assay to identify small molecule that activate the aryl hydrocarbon receptor (AhR) signaling pathway (AID 743085); further: nearly all actives have a fitted effect of over 15% in size; further: potency means the concentration at half of the fitted maximal effect;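 on activation: HG2L7.5c1 human HepG2 liver cells with stably integrated DRE-driven firefly reporter; series mostly up to about 70 µM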
Aryl hydrocarbon receptor (Homo sapiens), sequence (P35869 whole entry, looked up): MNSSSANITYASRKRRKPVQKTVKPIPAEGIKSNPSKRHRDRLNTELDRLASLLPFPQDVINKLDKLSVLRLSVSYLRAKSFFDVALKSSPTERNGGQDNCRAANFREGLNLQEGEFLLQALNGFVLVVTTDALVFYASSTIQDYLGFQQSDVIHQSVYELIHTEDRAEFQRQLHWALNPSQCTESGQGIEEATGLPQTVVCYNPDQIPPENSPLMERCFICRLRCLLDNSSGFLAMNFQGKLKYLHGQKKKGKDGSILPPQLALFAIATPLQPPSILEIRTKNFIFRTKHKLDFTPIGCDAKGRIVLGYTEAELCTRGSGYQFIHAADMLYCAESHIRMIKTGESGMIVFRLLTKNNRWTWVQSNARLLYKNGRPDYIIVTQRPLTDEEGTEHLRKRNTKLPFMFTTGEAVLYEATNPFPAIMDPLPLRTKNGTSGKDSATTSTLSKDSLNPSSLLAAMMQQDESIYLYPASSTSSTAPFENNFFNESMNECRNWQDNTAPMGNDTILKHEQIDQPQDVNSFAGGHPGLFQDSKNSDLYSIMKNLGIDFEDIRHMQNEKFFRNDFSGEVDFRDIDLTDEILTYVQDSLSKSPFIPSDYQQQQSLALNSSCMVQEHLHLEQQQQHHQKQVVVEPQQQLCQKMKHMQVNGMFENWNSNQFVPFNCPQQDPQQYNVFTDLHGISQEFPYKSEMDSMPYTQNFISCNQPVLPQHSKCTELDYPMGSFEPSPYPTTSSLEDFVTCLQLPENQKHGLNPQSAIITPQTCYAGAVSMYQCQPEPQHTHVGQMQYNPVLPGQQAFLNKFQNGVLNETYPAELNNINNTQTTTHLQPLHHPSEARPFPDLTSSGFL
Summary of the method: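 Compounds were tested in HepG2 hepatocellular carcinoma cells harbouring a stably integrated luciferase gene under control of 20 DREs. Increased reporter signal after 24 h treatment at 37C was taken as AhR activation.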

[3] = qHTS assay to identify small molecule that activate the aryl hydrocarbon receptor (AhR) signaling pathway - cell viability counter screen (AID 743086);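 further: HepG2 liver cells carrying the AhR DRE luciferase reporter; series mostly up to about 70 µM; nearly all actives have a fitted effect of over 45% in size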
Summary of the method: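 HepG2-AhR-luc (HG2L7.5c1) cells, 4000/well, treated 24 h at 37 C with compound; viability measured as CellTiter-Fluor fluorescence after 30 min in the same wells as the luciferase read.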

[4] = biological target: Peroxisome proliferator-activated receptor gamma (Homo sapiens) (UniProt P37231); test: qHTS assay to identify small molecule agonists of the peroxisome proliferator-activated receptor gamma (PPARg) signaling pathway (AID 743094; active means well fitted activation curve with a large enough effect in the signal ratio in the repeat runs, not every such curve was filed as active; the % refers to the signal ratio)
Peroxisome proliferator-activated receptor gamma (Homo sapiens), sequence (P37231 whole entry, looked up): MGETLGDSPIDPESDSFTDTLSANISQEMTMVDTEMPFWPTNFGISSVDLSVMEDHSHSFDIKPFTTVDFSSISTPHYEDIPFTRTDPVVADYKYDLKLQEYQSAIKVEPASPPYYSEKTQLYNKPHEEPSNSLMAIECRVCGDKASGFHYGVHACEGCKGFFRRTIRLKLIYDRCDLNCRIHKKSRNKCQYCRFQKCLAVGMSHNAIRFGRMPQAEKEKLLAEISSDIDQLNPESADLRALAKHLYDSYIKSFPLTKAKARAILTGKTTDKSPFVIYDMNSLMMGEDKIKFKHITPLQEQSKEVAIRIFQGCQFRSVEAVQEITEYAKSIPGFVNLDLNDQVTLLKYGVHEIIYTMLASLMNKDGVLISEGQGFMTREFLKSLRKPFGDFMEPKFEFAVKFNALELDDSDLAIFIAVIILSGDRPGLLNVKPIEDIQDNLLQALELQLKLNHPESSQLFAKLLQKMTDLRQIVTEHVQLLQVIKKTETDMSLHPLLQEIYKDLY
Summary of the method: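 Stably transfected HEK293H cells (GeneBLAzer PPARg UAS-bla) were incubated with test substances for 17 h at 37C after a 5 h pre-incubation; beta-lactamase activity was then detected by FRET substrate fluorescence.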

[5] = biological target: Peroxisome proliferator-activated receptor gamma (Homo sapiens) (UniProt P37231); test: qHTS assay to identify small molecule antagonists of the peroxisome proliferator-activated receptor gamma (PPARg) signaling pathway (AID 743191; calls by dose curve; further: series mostly up to about 63 µM; nearly all actives have a fitted effect of over 30% in size)
Summary of the method: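 GeneBLAzer PPARg UAS-bla HEK293H cells, 5 h post-plating, exposed to compounds 17 h at 37C. LiveBLAzer B/G FRET substrate added for 1 h at room temperature; beta-lactamase reporter read by fluorescence intensity.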

[6] = qHTS assay to identify small molecule antagonists of the peroxisome proliferator-activated receptor gamma (PPARg) signaling pathway - cell viability counter screen (AID 743194); conditions: Potency: co-treated with 50 nM rosiglitazone; further: nearly all actives have a fitted effect of over 55% in size
Summary of the method: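 Cytotoxicity counter screen in PPARg-bla HEK293H cells, same wells as reporter assay. Compounds plus 50 nM rosiglitazone (final) for 17 h at 37 C, then viability read by CellTiter-Glo luminescence.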

[7] = qHTS assay for small molecule agonists of the antioxidant response element (ARE) signaling pathway (AID 743202; active means well fitted activation curve with a large enough effect in the signal ratio in the repeat runs, not every such curve was filed as active; the % refers to the signal ratio)
Summary of the method: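 Agonist mode reporter screen: HepG2 cells with ARE-controlled beta-lactamase are incubated with test compounds for 16 h at 37 C, and beta-lactamase activity is measured as fluorescence of cleaved B/G FRET substrate.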

[8] = qHTS assay for small molecule agonists of the antioxidant response element (ARE) signaling pathway - cell viability counter screen (AID 743203; calls by dose curve; further: nearly all actives have a fitted effect of over 55% in size)
Summary of the method: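 Cells (ARE-bla HepG2, 2,000/well) receive DMSO-dissolved compounds after a 5 hrs rest. Plates incubate 16 hrs at 37C/5% CO2. CellTiter-Glo luminescence is then recorded after 30 min at room temperature.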

[9] = qHTS assay for small molecule activators of the heat shock response signaling pathway - cell viability counter screen (AID 743209); further: nearly all actives have a fitted effect of over 50% in size
Summary of the method: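 Quantitative HTS format, Tox21 10K library. HeLa cells carrying an HSE-driven beta-lactamase reporter were treated 5 h at 37 C, then assessed for viability by CellTiter-Glo luminescence.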

[10] = qHTS assay for small molecule activators of the heat shock response signaling pathway (AID 743210; active means well fitted activation curve with a large enough effect in the signal ratio in the repeat runs, with a control signal flat, not every such curve was filed as active; the % refers to the signal ratio;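 further: HeLa cells with beta-lactamase reporter driven by heat shock elements; series mostly up to about 63 µM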)
Summary of the method: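 Quantitative high-throughput format using an engineered HeLa line in which heat shock response elements drive beta-lactamase; after 5 h with compound, cells received a B/G FRET substrate and fluorescence was read.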

[11] = qHTS assay to identify small molecule agonists of the peroxisome proliferator-activated receptor delta (PPARd) signaling pathway - cell viability counter screen (AID 743211); further: nearly all actives have a fitted effect of over 55% in size
Summary of the method: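 Counter screen for cytotoxicity run in parallel with the PPARd reporter screen. Beta-lactamase reporter HEK293H cells exposed to compounds 17 h; ATP-based CellTiter-Glo luminescence quantified viability.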

[12] = biological target: Peroxisome proliferator-activated receptor delta (Homo sapiens) (UniProt Q03181); test: qHTS assay to identify small molecule agonists of the peroxisome proliferator-activated receptor delta (PPARd) signaling pathway (AID 743212; calls by dose curve)
Peroxisome proliferator-activated receptor delta (Homo sapiens), sequence (Q03181 whole entry, looked up): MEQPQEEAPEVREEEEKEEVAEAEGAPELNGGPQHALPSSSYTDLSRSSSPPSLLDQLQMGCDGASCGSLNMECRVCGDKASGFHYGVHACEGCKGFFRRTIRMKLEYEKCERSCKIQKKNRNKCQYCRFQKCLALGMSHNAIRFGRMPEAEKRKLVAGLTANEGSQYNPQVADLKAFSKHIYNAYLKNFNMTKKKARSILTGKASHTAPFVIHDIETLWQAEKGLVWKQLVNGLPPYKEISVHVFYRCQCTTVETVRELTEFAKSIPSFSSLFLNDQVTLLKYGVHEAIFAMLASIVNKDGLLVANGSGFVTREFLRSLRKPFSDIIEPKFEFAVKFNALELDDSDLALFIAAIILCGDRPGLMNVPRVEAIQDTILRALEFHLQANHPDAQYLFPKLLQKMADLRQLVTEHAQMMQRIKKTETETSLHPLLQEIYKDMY
Summary of the method: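 Quantitative high-throughput agonist screen in a HEK293H beta-lactamase reporter line under UAS control. Compounds in DMSO, at 37 C. Fluorescence read after 2 h with FRET substrate at room temperature.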

[13] = qHTS assay to identify small molecule antagonists of the peroxisome proliferator-activated receptor delta (PPARd) signaling pathway - cell viability counter screen (AID 743213); further: nearly all actives have a fitted effect of over 50% in size
Summary of the method: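 HEK293H cells with the PPARd UAS-bla reporter, co-treated 17 h at 37 C with compounds and L165041 (300 nM final), were lysed with CellTiter-Glo. Luminescence indicated viable cell content.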

[14] = biological target: Peroxisome proliferator-activated receptor delta (Homo sapiens) (UniProt Q03181); test: qHTS assay to identify small molecule antagonists of the peroxisome proliferator-activated receptor delta (PPARd) signaling pathway (AID 743215; active means well fitted inhibition curve with a large enough effect in the signal ratio in the repeat runs, not every such curve was filed as active; the % refers to the signal ratio;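 further: cells stimulated with agonist L165041 at 300 nM final during compound exposure; series mostly up to about 62 µM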)
Summary of the method: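 Antagonist-mode beta-lactamase reporter screen: HEK293H cells with UAS-bla under PPARd control, stimulated by 300 nM L165041 (final) alongside test compound for 17 h at 37 C, then FRET fluorescence after 2 h substrate incubation.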

[15] = biological target: Bile acid receptor (Homo sapiens) (UniProt Q96RI1); test: qHTS assay to identify small molecule antagonists of the farnesoid-X-receptor (FXR) signaling pathway (AID 743217; active means well fitted inhibition curve with a large enough effect in the signal ratio in the repeat runs, not every such curve was filed as active; the % refers to the signal ratio)
Bile acid receptor (Homo sapiens), sequence (Q96RI1 whole entry, looked up): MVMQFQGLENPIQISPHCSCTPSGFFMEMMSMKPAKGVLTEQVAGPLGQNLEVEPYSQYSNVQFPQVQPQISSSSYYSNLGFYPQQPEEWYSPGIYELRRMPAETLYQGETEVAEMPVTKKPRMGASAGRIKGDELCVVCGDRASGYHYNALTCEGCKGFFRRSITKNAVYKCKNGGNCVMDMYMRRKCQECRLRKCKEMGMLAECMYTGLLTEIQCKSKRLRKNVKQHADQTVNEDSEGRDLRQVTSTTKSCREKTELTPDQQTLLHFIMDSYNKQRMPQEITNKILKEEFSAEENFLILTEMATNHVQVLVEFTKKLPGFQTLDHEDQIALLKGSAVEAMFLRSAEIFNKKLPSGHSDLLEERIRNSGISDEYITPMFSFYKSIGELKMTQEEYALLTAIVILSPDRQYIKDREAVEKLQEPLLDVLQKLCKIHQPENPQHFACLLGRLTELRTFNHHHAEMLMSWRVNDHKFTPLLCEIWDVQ
Summary of the method: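 Beta-lactamase reporter under UAS control in HEK 293T cells; compound exposure 16 h at 37 °C in the presence of chenodeoxycholic acid (50 uM final); signal from B/G FRET substrate after 2 h at room temperature.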

[16] = qHTS assay to identify small molecule agonists of the farnesoid-X-receptor (FXR) signaling pathway - cell viability counter screen (AID 743218); further: nearly all actives have a fitted effect of over 45% in size
Summary of the method: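 In GeneBLAzer FXR-UAS-bla HEK 293T cells, compounds act for 16 h at 37 C. Cell viability is then scored in the reporter wells by CellTiter-Glo, 30 min at RT, luminescence.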

[17] = biological target: Bile acid receptor (Homo sapiens) (UniProt Q96RI1); test: qHTS assay to identify small molecule agonists of the farnesoid-X-receptor (FXR) signaling pathway (AID 743220; active means well fitted activation curve with a large enough effect in the signal ratio in the repeat runs, not every such curve was filed as active; the % refers to the signal ratio)
Summary of the method: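 Beta-lactamase reporter under UAS control in GeneBLAzer FXR HEK 293T cells (5000/well) measured with LiveBLAzer FRET substrate after 2 h at room temperature. Compound exposure lasted 16 h at 37C.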

[18] = qHTS assay to identify small molecule antagonists of the farnesoid-X-receptor (FXR) signaling pathway - cell viability counter screen (AID 743221; active means well fitted cell-killing curve with a large enough effect in the repeat runs, not every such curve was filed as active; further: nearly all actives have a fitted effect of over 50% in size)
Summary of the method: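 Multiplexed counter screen: viability of FXR-bla HEK 293T cells under agonist stimulation by chenodeoxycholic acid (50 uM, final) and test compound for 16 h at 37 C, measured by CellTiter-Glo luminescence in the reporter wells.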

[19] = biological target: Vitamin D3 receptor (Homo sapiens) (UniProt P11473); test: qHTS assay to identify small molecule antagonists of the vitamin D receptor (VDR) signaling pathway (AID 743223; active means well fitted inhibition curve with a large enough effect in the signal ratio in the repeat runs, not every such curve was filed as active; the % refers to the signal ratio)
Vitamin D3 receptor (Homo sapiens), sequence (P11473 whole entry, looked up): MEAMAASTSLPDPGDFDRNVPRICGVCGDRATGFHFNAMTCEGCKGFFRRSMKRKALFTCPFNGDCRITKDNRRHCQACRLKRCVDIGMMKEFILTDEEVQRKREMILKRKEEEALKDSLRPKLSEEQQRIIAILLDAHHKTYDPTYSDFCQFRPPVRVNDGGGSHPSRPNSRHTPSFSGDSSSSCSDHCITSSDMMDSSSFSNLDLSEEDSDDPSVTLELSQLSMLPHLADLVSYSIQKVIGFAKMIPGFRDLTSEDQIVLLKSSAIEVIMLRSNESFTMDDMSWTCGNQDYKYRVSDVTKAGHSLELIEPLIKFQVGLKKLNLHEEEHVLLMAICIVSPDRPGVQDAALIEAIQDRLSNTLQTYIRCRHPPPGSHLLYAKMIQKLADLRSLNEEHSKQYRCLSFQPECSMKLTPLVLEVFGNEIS
Summary of the method: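 Cells carrying a VDR-driven beta-lactamase reporter (VDR-bla) were co-treated with compound and 3 nM final 1alpha,25-dihydroxyvitamin D3 for 16 h at 37C; reporter activity was measured as FRET substrate fluorescence after 2 h at room temperature.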

[20] = biological target: Vitamin D3 receptor (Homo sapiens) (UniProt P11473); test: qHTS assay to identify small molecule agonists of the vitamin D receptor (VDR) signaling pathway (AID 743222; calls by dose curve)
Summary of the method: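 Agonist activity measured in VDR-bla reporter cells. Exposure 16 h, 37C, 5% CO2; detection by B/G FRET substrate, 2 h RT.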

Compound	Potency [1]	Potency [2]	Potency [3]	outcome [4]	Potency [5]	Potency [6]	Potency [7]	Potency [8]	Potency [9]	Potency [10]	Potency [11]	outcome [12]	Potency [13]	Potency [14]	outcome [15]	Potency [16]	outcome [17]	Potency [18]	outcome [19]	outcome [20]
COc1cc(CCN)cc(OC)c1OC	inactive	inactive	inactive	inactive	inactive	inactive	inactive	inactive	inactive	inactive	inactive	inactive	inactive	inactive	inactive	inactive	inactive	inactive	inactive	–
C=CCN1CC[C@]23CCCC[C@H]2[C@H]1Cc1ccc(O)cc13	inactive	inactive	inactive	inactive	inactive	inactive	inactive	inactive	inactive	inactive	inactive	–	inactive	–	inactive	inactive	inactive	inactive	inactive	inactive
BrCCc1ccccc1	inactive	inactive	inactive	inactive	inactive	inactive	inactive	inactive	inactive	inactive	inactive	inactive	inactive	inactive	–	inactive	–	inactive	–	–
Clc1ccc(C(Cl)(Cl)Cl)cn1	inactive	48.6 µM (active)	inactive	inactive	inactive	inactive	inactive	–	inactive	inactive	inactive	inactive	inactive	inactive	inactive	inactive	inactive	inactive	–	inactive
CN=CNc1ccc(C)cc1C	inactive	inactive	inactive	inactive	inactive	inactive	–	inactive	inactive	inactive	inactive	inactive	inactive	–	–	inactive	–	inactive	inactive	–
COP(=O)(OC)O/C(C)=C/C(=O)N(C)C	inactive	inactive	inactive	inactive	inactive	–	inactive	inactive	inactive	inactive	inactive	inactive	–	–	–	–	–	inactive	inactive	inactive
C[N+]1(C)CCCCC1	inactive	inactive	inactive	inactive	inactive	–	inactive	inactive	inactive	inactive	–	inactive	inactive	inactive	–	inactive	–	inactive	inactive	inactive
CCCCOC(C)=O	inactive	inactive	inactive	inactive	inactive	inactive	inactive	inactive	inactive	–	inactive	inactive	inactive	inactive	inactive	inactive	inactive	inactive	–	–
CCC1(c2ccccc2)C(=O)N(COC)C(=O)N(COC)C1=O	inactive	inactive	inactive	inactive	inactive	inactive	inactive	inactive	–	inactive	–	inactive	inactive	inactive	–	inactive	–	inactive	inactive	inactive
